Screening data deposited in PubChem by University of Kansas High Throughput Screening Laboratory.
mHTT-CaM PPI inh = mutant huntingtin-calmodulin interaction inhibitors – biochemical, AlphaScreen, primary screen; inhibition, % at 15 µM; AlphaScreen His-mHTT/GST-CaM binding, luminescence; 190,000 tested, 3.6% active; P42858; AID 1671202, 2021;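 further: 0% = both proteins with DMSO and 100% = one protein alone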
Pf apPOL block = Pf-apPOL inhibitors, biochemical, fluorescence | Plasmodium falciparum apicoplast DNA polymerase (apPOL) | Recombinant Pf-apPOL, molecular beacon fluorescence, 1.5 h | inhibition, % at 10 µM | 210,000 tested, 0.25% active | AID 1794808, 2022
* hit, by the source's call; i = inactive; x = not tested or not shown. Only some compounds are listed: those with a hit (about 3.6% of all), similar ones and a draw of the others. No stated cut-off is given here; in the data, active means inhibition above about 50%; inactive means the rest.

SMILES	mHTT-CaM PPI inh	Pf apPOL block
COc1cccc(/C=C2\C(=O)NN(c3ccc(C)c(Cl)c3)C2=O)c1OCC#N	28	-4
O=C1c2cccc(Cl)c2C(=O)c2cccc(Cl)c21	3	-4
O=C(NCc1ccc(F)c(Cl)c1)c1ccc(-c2cncnc2)nc1	4	2
CC1C(=O)N(Cc2cn(Cc3ccco3)nn2)CCS(=O)(=O)N1Cc1ccc(-c2ccc(F)nc2)cc1 (stereo not drawn)	25	1
Cc1cccc(NC(=O)C2CC(=O)N(CCc3c[nH]c4ccc(Cl)cc34)C2)c1 (stereo not drawn)	82*	-1
Cn1nc(-c2nc(C3CC3)no2)c2c1CCN(C(=O)Nc1ccc(Cl)cc1)C2	63*	-8
CCOc1ccc(C(=O)N2CCc3cc(OC)c(OC)cc3C2COc2ccccc2OC)cc1 (stereo not drawn)	73*	1
CC(CCc1ccccc1)Nc1nc(Cl)nc(NCCN2CCOCC2)n1 (stereo not drawn)	62*	2
O=C(c1ccccc1)N1CCC(CCNS(=O)(=O)c2ccc(Cl)cc2)CC1	55*	5
O=C1C=CC(=O)C(c2cc(C(F)(F)F)ccc2Cl)=C1	60*	-3
O=C(Cc1nc(-c2ccccn2)n[nH]1)Nc1cccc(Cl)c1	99*	-12
CC1=NN(c2ccccc2)C(=O)/C1=C/c1ccc(-c2ccccc2Cl)o1	8	-2
O=C(O)C1C2C=CC(C2)C1C(=O)Nc1cccnc1 (stereo not drawn)	-5	-12
O=C(NCc1ccccc1)C1CCCN(c2nnc3ccccn23)C1 (stereo not drawn)	-3	0
CCNC(=O)N1CC(C(=O)NCC2CC2)CC(c2ccc(F)c(C)c2)C1 (stereo not drawn)	44	9
Cc1ccc(N=C2C(=O)Nc3ccccc32)c(C)c1	13	-4
COc1ccc(CNCc2cc3c(cc2[N+](=O)[O-])OCO3)cc1	9	-9
CCOc1ccc2nc(C)cc(Nc3ccc(N4CCOCC4)cc3)c2c1	25	-3
COc1ccccc1C(=O)NCC(C)(O)c1ccccc1 (stereo not drawn)	-7	-2
Cc1cccc(C(=O)N2N=C(c3ccc(Cl)cc3)CC2(O)C(F)(F)F)c1 (stereo not drawn)	89*	-7
COc1ccc(OC)c(NC(=O)c2c(NCc3ccncc3)sc3c2CCCC3)c1	70*	-17
COc1ccc([C@H]2C[C@@H](n3cc(-c4ccc(F)cc4)nn3)[C@H](O)CN2CC2CCCCC2)cc1	-7	-3
Cc1c(Cc2ccccc2)[nH]c2ccccc12	100*	1
COc1ccc(C2=NN(CN3C(=O)C(=O)c4ccccc43)C(c3ccccc3)C2)cc1 (stereo not drawn)	2	-1
COc1ccc(OC)c(NC(=O)c2cccnc2)c1	2	-2
SMILES	mHTT-CaM PPI inh	Pf apPOL block
COc1cccc(-c2nc(C3CCN(C(=O)c4ccc(C(F)(F)F)cc4)CC3)no2)c1	86*	-2
O=C(Cc1ccc(F)cc1)N1CCN=C1SCc1cccc(Cl)c1	7	-3
Cc1ccc(-c2nc3ccccn3c2NC(=O)C(C)Cl)cc1 (stereo not drawn)	8	2
O=[N+]([O-])c1cc(F)c(N2CCCC2)cc1N1CCCCCC1	79*	-4
O=C(Cc1ccc(F)cc1)NCCOc1ccc(-c2ccc(F)cc2)nn1	0	0
CC1=NN(c2ccccc2)C(=O)/C1=C/c1cccc(C(=O)O)c1	5	0
Cc1ccccc1CNC(=O)c1c(C)sc2ncnc(N3CCCC3)c12	19	-1
CC(=O)Nc1ccc(S(=O)(=O)NCCC2CCN(C(=O)c3ccccc3)CC2)cc1	39	0
COc1cccc(C(=O)N2CCc3c(c(C(=O)NCc4ccccc4)nn3C)C2)c1	69*	-5
O=C(c1ccccc1)N1CCC(CCNS(=O)(=O)c2cc(F)ccc2F)CC1	49	-3
O=[N+]([O-])c1cc(Cl)ccc1Sc1ccccc1NS(=O)(=O)c1cccc(C(F)(F)F)c1	x	-17
COc1ccc(/C=C2\SC(=O)N(CCN)C2=O)cc1OC	4	-1
CCOC(=O)CC1(NC(=O)N2CCCC2c2cc(C(C)C)on2)CCCCC1 (stereo not drawn)	4	3
COc1ccc(C2/C=C\CN(C(=O)OCc3ccccc3)CC(=O)N2Cc2ccc(F)cc2)cc1 (stereo not drawn)	92*	-5
Cc1sc2ncnc(N3CCC4(CC3)OCCO4)c2c1C	0	-6
O=C(C1=CN(c2cccc(F)c2)c2cc(Cl)ccc2S1(=O)=O)N1CCCC1	-1	3
O=C1c2ccccc2C(=O)c2cc(S(=O)(=O)Nc3ccccc3F)ccc21	26	-2
COc1ccc(-n2c(C)c3c(C)nnc(C)c3c2C)cc1OC	5	3
CN1C(=O)S/C(=C\c2cn(Cc3ccccc3F)c3ccccc23)C1=O	7	-4
O=C(c1ccc(S(=O)(=O)c2cccc(Cl)c2)c([N+](=O)[O-])c1)N1CCCC1	12	-16
O=c1cc(CO)oc(C(Nc2ccccn2)c2cccc([N+](=O)[O-])c2)c1O (stereo not drawn)	14	10
COc1ccc(-c2cc(C(F)(F)F)n3nc(C(=O)O)c(Cl)c3n2)cc1	64*	-5
COc1cccc(/C=C2\N=C(c3ccc(C)c([N+](=O)[O-])c3)OC2=O)c1	6	-5
CCc1ccc(N2CC34C=CC(O3)C(C(=O)OC)C4C2=O)cc1 (stereo not drawn)	4	-1
O=S(=O)(Cc1nc(-c2cccc(Br)c2)no1)c1ccccc1	-54	1
SMILES	mHTT-CaM PPI inh	Pf apPOL block
CN1CCCc2cc(C(CNC(=O)Nc3cccs3)N3CCCC3)ccc21 (stereo not drawn)	55*	2
O=C(c1cn(CC(O)c2ccccc2)nn1)N1CCN(c2ccccn2)CC1 (stereo not drawn)	-16	-6
CSC[C@H]1CN(CCc2ccccc2)C(=O)[C@@H]1CC(=O)Nc1ccc(Br)cc1	63*	-4
CC1=C(c2ccc(C)c(C)c2)S(=O)(=O)N=C1N1CCCN(C(=O)C(C)C)CC1	-10	0
CCCCN(C)S(=O)(=O)c1ccc(C(=O)Nc2nc(-c3ccccn3)cs2)cc1	86*	2
COc1ccc(Cl)cc1N(CC(=O)N1CCCC1)S(=O)(=O)c1ccccc1	10	-5
Cc1ccc(C(=O)N2CCC(c3nc(-c4ccncc4)n[nH]3)CC2)s1	12	12
O=C(O)C=Cc1c[nH]c2ccccc12	x	-2
CCN(CC)C(=O)c1cnn2c3c(cnc12)CCCCCC3	-1	0
CCC[C@H]1[C@@H](OC(=O)N2CCOCC2)CC[C@@]23CCCN2C(=O)CCC[C@@H]13	-12	-4
Cc1ccc(-c2cc(=O)n3c4ccccc4n(CC(=O)NC4CCCC4)c3n2)cc1	-8	-2
COc1ccc(OCCNC(=O)c2c(C)noc2-c2c(F)cccc2Cl)cc1	x	-9
